According to PubChem BioAssay AID1159580 (chemical genetic matrix, 2015):
Where “and” joins values, the source holds several entries; their conditions need not be identical. Identical values can stand only once. Hit rate of the full screen: of about 5,500 compounds, about 2,000 (36%) were called active. About 18% were inconclusive and are not listed. Cut-off read from the data, not from the text of the source: active = normalized growth mostly below about 0.91 (no sharp cut-off); inconclusive = no clear call, values can overlap the other calls; inactive = mostly above about 0.92. The list shows a part of the results.

Experiment: chemical genetic growth profiling, strain panel (AID 1159580);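 note: tested at 20 µM; growth read once vehicle control cultures reached saturation at 30 °C; 1 = growth at the plate median or of vehicle wells; lower values mean less growth of the strain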
Details: S. cerevisiae deletion strains, growth OD

Measured: normalized growth

Oc1c(Cl)cc(Cl)c2cccnc12
active: locus YAL013W, strain DEP1, active compounds read low 0.0554 | locus YAL021C, strain ccr4, active compounds read low 0.0642 | locus YAL026C, strain drs2, active compounds read low 0.0607 | locus YAL030W, strain snc1, active compounds read low 0.0606 | locus YBL061C, strain skt5, active compounds read low 0.0718 | locus YBR009C, strain hhf1, active compounds read low 0.0665 | locus YBR021W, strain FUR4, active compounds read low 0.0914 | locus YBR023C, strain chs3, active compounds read low 0.0713 | locus YBR171W, strain sec66, active compounds read low 0.083 | locus YBR229C, strain ROT2, active compounds read low 0.0477 | locus YBR231C, strain swc5, active compounds read low 0.0819 | locus YBR279W, strain paf1, active compounds read low 0.064 | locus YCL011C, strain gbp2, active compounds read low 0.0637 | locus YCL016C, strain dcc1, active compounds read low 0.0656 | locus YCL029C, strain bik1, active compounds read low 0.0628 | locus YCL061C, strain MRC1, active compounds read low 0.0645 | locus YCL069W, strain vba3, active compounds read low 0.0656 | locus YCR088W, strain abp1, active compounds read low 0.0623 | locus YDL005C, strain med2, active compounds read low 0.0757 | locus YDL035C, strain GPR1, active compounds read low 0.0525 | locus YDL040C, strain nat1, active compounds read low 0.0611 | locus YDL074C, strain BRE1, active compounds read low 0.0827 | locus YDL101C, strain DUN1, active compounds read low 0.0602 | locus YDL134C, strain PPH21, active compounds read low 0.0491 | locus YDL185W, strain tfp1, active compounds read low 0.0641 | locus YDL192W, strain arf1, active compounds read low 0.0659 | locus YDR001C, strain nth1, active compounds read low 0.0589 | locus YDR069C, strain doa4, active compounds read low 0.0663 | locus YDR101C, strain arx1, active compounds read low 0.0587 | locus YDR137W, strain rgp1, active compounds read low 0.113 | locus YDR150W, strain NUM1, active compounds read low 0.0572 | locus YDR159W, strain sac3, active compounds read low 0.0885 | locus YDR162C, strain NBP2, active compounds read low 0.0476 | locus YDR195W, strain ref2 0.117 | locus YDR297W, strain sur2, active compounds read low 0.067 | locus YDR318W, strain mcm21, active compounds read low 0.0673 | locus YDR334W, strain swr1, active compounds read low 0.0629 | locus YDR335W, strain msn5, active compounds read low 0.0654 | locus YDR388W, active compounds read low 0.0609 | locus YDR392W, strain spt3, active compounds read low 0.0726 | locus YDR502C, strain sam2, active compounds read low 0.0656 | locus YEL003W, strain gim4, active compounds read low 0.0637 | locus YEL037C, strain rad23, active compounds read low 0.0639 | locus YEL061C, strain CIN8 (second series), active compounds read low 0.0636 | locus YEL061C, strain CIN8, active compounds read low 0.0482 | locus YER015W, strain faa2, active compounds read low 0.0692 | locus YER016W, strain bim1, active compounds read low 0.0695 | locus YER110C, active compounds read low 0.08 | locus YER111C, strain swi4, active compounds read low 0.0742 | locus YER155C, strain BEM2 (second series), active compounds read low 0.0894 | locus YER155C, strain BEM2, active compounds read low 0.0642 | locus YER167W, strain BCK2, active compounds read low 0.0516 | locus YFR010W, strain ubp6, active compounds read low 0.0659 | locus YGL078C, strain dbp3, active compounds read low 0.0639 | locus YGL086W, strain mad1, active compounds read low 0.0594 | locus YGL167C, strain pmr1, active compounds read low 0.0827 | locus YGL173C, strain kem1, active compounds read low 0.076 | locus YGL227W, strain vid30, active compounds read low 0.0665 | locus YGL240W, strain doc1, active compounds read low 0.0841 | locus YGL248W, strain PDE1, active compounds read low 0.0454 | locus YGL253W, strain hxk2, active compounds read low 0.0551 | locus YGR078C, strain PAC10, active compounds read low 0.0521 | locus YGR135W, strain pre9, active compounds read low 0.0748 | locus YGR229C, strain SMI1, active compounds read low 0.0589 | locus YGR252W, strain gcn5, active compounds read low 0.158 | locus YHR013C, strain ard1, active compounds read low 0.111 | locus YHR027C, strain rpn1, active compounds read low 0.0681 | locus YHR030C, strain SLT2, active compounds read low 0.0506 and 0.116 | locus YHR079C, strain IRE1 (second series), active compounds read low 0.0598 | locus YHR079C, strain IRE1, active compounds read low 0.119 | locus YHR094C, strain hxt1, active compounds read low 0.0629 | locus YHR129C, strain ARP1, active compounds read low 0.0524 | locus YHR142W, strain chs7, active compounds read low 0.0684 | locus YHR200W, strain rpn10, active compounds read low 0.066 | locus YIL066C, strain RNR3, active compounds read low 0.0479 | locus YIL073C, strain SPO22, active compounds read low 0.128 | locus YIL125W, strain kgd1, active compounds read low 0.0656 | locus YIR030C, strain dcg1, active compounds read low 0.0607 | locus YJL092W, strain hpr5, active compounds read low 0.0625 | locus YJL095W, strain BCK1 (second series), active compounds read low 0.0621 | locus YJL095W, strain BCK1, active compounds read low 0.0584 and 0.118 | locus YJL115W, strain asf1, active compounds read low 0.0757 | locus YJL129C, strain trk1, active compounds read low 0.089 | locus YJL134W, strain LCB3, active compounds read low 0.0493 | locus YJL154C, strain vps35, active compounds read low 0.0617 | locus YJL164C, strain tpk1, active compounds read low 0.062 | locus YJL166W, strain qcr8, active compounds read low 0.0623 | locus YJL168C, strain set2, active compounds read low 0.0626 | locus YJL187C, strain SWE1 (second series), active compounds read low 0.0481 | locus YJL187C, strain SWE1, active compounds read low 0.0669 | locus YJR043C, strain POL32, active compounds read low 0.0614
